Assay results taken from PubChem BioAssay AID743293 (Broad Institute, 2014).
Measured potencies and affinities stand elsewhere. Activity calls are given as the source filed them.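 The calls were made as follows: active = compounds lowering fluorescence with a fitted half-maximal concentration at or below a set limit tied to top dose; inconclusive = flat curve with 30 to 70% inhibition, or poor fit; inactive = the rest.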

Molecular target: Caspase-9 (Homo sapiens) (UniProt P55211)
Assay: caspase-9 enzyme inhibition, dose response, selectivity assay for caspase-6 inhibitor project, biochemical, fluorescence, plate reader, cherry-picked samples (AID 743293)
Conditions: purified caspase-9, Z-LEHD-R110 cleavage fluorescence; series mostly up to 35 µM; activity change, negative = inhibition: at the top concentration

Caspase-9 (Homo sapiens), sequence (P55211 whole entry, looked up): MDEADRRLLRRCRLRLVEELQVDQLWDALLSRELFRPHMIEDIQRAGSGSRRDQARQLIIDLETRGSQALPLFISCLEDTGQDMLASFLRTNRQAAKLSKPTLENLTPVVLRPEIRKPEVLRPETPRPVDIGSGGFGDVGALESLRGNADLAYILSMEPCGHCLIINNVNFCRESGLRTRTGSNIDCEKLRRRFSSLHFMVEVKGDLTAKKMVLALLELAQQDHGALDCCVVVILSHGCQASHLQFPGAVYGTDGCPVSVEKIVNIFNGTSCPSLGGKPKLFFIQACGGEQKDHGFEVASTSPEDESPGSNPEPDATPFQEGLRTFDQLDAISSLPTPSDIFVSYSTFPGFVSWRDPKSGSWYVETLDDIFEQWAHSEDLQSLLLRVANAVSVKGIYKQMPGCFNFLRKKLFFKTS

Activity change, negative = inhibition, inactive:
Oc1cc2c(cc1O)[C@H]1c3ccc(O)c(O)c3OC[C@@]1(O)C2 -2.83%, O=S(=O)(O)c1cc(O)c2cc(Nc3ccccc3)ccc2c1 13%, Cc1ccc(S(=O)c2ccc([N+](=O)[O-])c3nonc23)cc1 (centres undefined) -0.086%, O=C(c1cccc(-n2cccc2)c1)N1CCN(S(=O)(=O)c2ccccc2)CC1 0.468%, O=c1oc(-c2ccccc2)nc2sc3c(c12)CCC3 -0.653%, Cc1ccc(NC(=O)CN(C)C(=O)c2cccc(-n3cccc3)c2)cc1 2.92%, Cc1oc2c(cc(NS(=O)(=O)c3ccc(C(C)C)cc3)c3ccccc32)c1C(=O)O 14.4%, O=C(O)CC(CCc1ccccc1)OC1OC(CO)C(O)C(O)C1O (centres undefined) 6%, CCCCN(C(=O)c1cccc(-n2cccc2)c1)c1c(N)n(CCC)c(=O)[nH]c1=O 12.8%, CN(CC(=O)Nc1c(Cl)cccc1Cl)C(=O)c1cccc(-n2cccc2)c1 12.2%, O=C(COC(=O)c1ccccc1)Nc1ncc([N+](=O)[O-])s1 -6.14%, Cc1cccc(NC(=O)CNC(=O)c2cccc(-n3cccc3)c2)c1C 4.32%, COc1cc(NCCCCC(C)N)c2nccc(C)c2c1 (centres undefined) 3.91%, CO[C@H]1CN(C)C(=O)c2cc(NC(C)=O)ccc2OC[C@@H](C)N(C(=O)CC2CC2)C[C@H]1C 26.4%, O=c1oc2ccccc2c2oc3cc(O)c(O)cc3c12 13.4%, CCOC(=O)[C@H](Cc1c[nH]c2ccccc12)NC(=O)CN=[N+]=[N-] 14.2%, O=C(O)C1Nc2c(Cl)cc(Cl)c(Cl)c2C2C=CCC12 (centres undefined) 2.14%, CNS(=O)(=O)c1cccc(C(=O)OCC(=O)N2c3ccccc3NC(=O)C2(C)C)c1 10.5%, Cc1cc(C=O)c(C)n1-c1ccc(Cl)c(C(=O)O)c1 7.2%, Nc1cc2c(cc1Br)[nH]c(=O)c1ccccc12 -8.46%, Cc1[nH]nc(S(=O)CC(=O)O)c1[N+](=O)[O-] (centres undefined) 6.6%, [O-][n+]1onc2c1CCc1c-2nn(-c2ccccc2Cl)[n+]1[O-] 1.99%, CN(CC(=O)Nc1ccccc1Cl)C(=O)COC(=O)c1ccc([N+](=O)[O-])s1 -8.48%, CC(CNc1ccccc1O)C(=O)O (centres undefined) -4.67%, O=c1cc2c(=O)oc3cc(O)c(O)oc3c2c(O)c1O -13.2%, Oc1cc(O)cc(C=Cc2ccc(O)c(O)c2)c1 -0.042%, Cc1c(CCC(=O)O)c(=O)oc2c(C)c(OCc3ccccc3Cl)ccc12 2.99%, CCN(CC)CCCC(C)n1c2nc(=O)[nH]c(=O)c-2nc2cc(Cl)ccc21 (centres undefined) 213% [at 11 µM], O=c1c(O)cccc2cc(O)c(O)c(O)c12 -7.42%
